Assay outcomes: PubChem BioAssay, several laboratories
TWEAK Fn14 block – TWEAK-Fn14 signaling inhibition; TWEAK-stimulated Fn14 reporter cells, luciferase luminescence, 8 h; inhibition, % at 10 µM; 2% of 360,000 active; AID 1159606; in the data active = inhibition above about 50%
TROY NFkB inh – blocks TROY-dependent signaling in reporter cells. AID 1347056. inhibition, % at 10 µM. 0.98% of 360,000 active. Q293 LMP1-TROYcd NF-kB luciferase reporter, 4 h;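 active = compounds whose plate-normalised and pattern-corrected inhibition of the luciferase reporter signal at the single screening dose is 50% or more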
EBV LMP1 NFkB – reduces LMP1-driven NF-kappaB luciferase signal. LMP1-induced NF-kappaB luciferase reporter cells, luminescence. inhibition, % at 12.5 µM. 0.69% of 350,000 active. AID 504558; in the data active = inhibition above about 41%;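 also: 0% = neutral control wells and 100% = reference inhibitor control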
LGR2 antag – Drosophila LGR2 receptor signaling inhibition; inhibition, % at 9.99 µM; 0.35% of 380,000 active; HEK293 LGR2, CRE-luciferase, bursicon-stimulated, 4 h;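 active = drop in luminescence signal, shown as inhibition above about 50% in the replicate tests, limit read from the data, passing the limit was not always enough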;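 also: agonist challenge used bursicon conditioned medium at about half maximal strength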
EWS-Fli block – inhibitors of EWS/Fli oncoprotein transcriptional activity | A673 NR0B1-luciferase reporter, viability-normalised | inhibition, % at 12.6 µM | 0.67% of 350,000 active | AID 651661;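 active = mean inhibition of at least 50% after viability correction, with every replicate also passing that limit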;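 also: firefly luciferase signal divided by Alamar Blue viability fluorescence both relative to DMSO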
An asterisk follows results filed as active; ? = inconclusive; . = no result shown; ! = repeats disagree. Sampled rows, rich in hits. Any-hit rate of the full collection: about 2.5%.

SMILES | TWEAK Fn14 block | TROY NFkB inh | EBV LMP1 NFkB | LGR2 antag | EWS-Fli block
COc1ccc(S(=O)(=O)N[C@@H]2CC[C@@H](CCn3cc(C(C)C)nn3)O[C@@H]2CO)cc1 | . | . | . | 14 | -6
Cc1cc(C(=O)Nc2ccc3c(c2)C(=O)N(C)[C@@H]2CC[C@H](CC(=O)NCc4ccc(-c5ccccc5)cc4)O[C@H]2CO3)no1 | . | . | . | . | 57*
CCCCCCCCn1c2c(c(=N)c3ccccc31)CCC2 | 71* | 47 | 8 | ? | 42
Cc1noc(C)c1S(=O)(=O)Nc1ccc2c(c1)C(=O)N([C@H](C)CO)C[C@H](C)[C@@H](CN(C)Cc1ccc(-c3ccccc3)cc1)O2 | . | . | . | 14 | 4
COc1ccc(S(=O)(=O)NCC(c2cccnc2)N2CCN(c3ccc(F)cc3)CC2)cc1C (configuration not stated) | 6 | -3 | 82* | . | .
COc1ccc(-c2ccn(-c3cccc(F)n3)n2)cc1 | 56* | -22 | -40 | -82 | -73
COc1ccccc1OCc1ccc(C(=O)c2ccccc2)cc1 | -25 | -19 | 63* | -29 | -53
COc1cccc(-c2cc(C(=O)Nc3cccnc3)no2)c1 | 69* | -16 | 5 | . | .
O=[N+]([O-])c1ccc(Sc2cccc3cccnc23)c([N+](=O)[O-])c1 | 64* | 25 | -98 | 37 | -33
O=[N+]([O-])c1ccc(-n2nnnc2-c2ccccc2)c([N+](=O)[O-])c1 | 87* | 17 | -13 | 40 | 8
COc1ccccc1NC(=O)N[C@@H]1CC[C@H](CCNC(=O)Cc2ccccn2)O[C@H]1CO | . | . | . | 22 | -1
CCOC(=O)c1cn2nc(Oc3ccccc3)ccc2n1 | 0 | -37 | -14 | -21 | -12
CCC(=O)N(C)C[C@H]1Oc2cc(-c3ccccc3)ccc2S(=O)(=O)N([C@H](C)CO)C[C@H]1C | . | . | . | -12 | -5
COc1ccc(NC(=O)C2(C)Cc3c(-c4cccc(NC(C)=O)c4)ccnc3O2)cn1 (configuration not stated) | 20 | 1 | . | -13 | 59*
CO[C@H]1CN(C)C(=O)c2cc(NC(=O)c3ccc(F)cc3)ccc2OC[C@H](C)N(C(=O)c2ccc(F)cc2)C[C@H]1C | . | . | . | 7 | 13
COc1cc(OC)cc(C2=Cc3ccccc3C(CC(C)=O)N2c2ccc(-c3cncnc3)cc2)c1 (configuration not stated) | 16 | -20 | . | 15 | 11
COc1ccc(-c2cc(C(F)(F)F)nc(S(=O)(=O)CCCC(=O)Nc3cccnc3Cl)n2)cc1OC | 94* | 37 | -7 | ? | 20
C[C@H](CO)N1C[C@H](C)[C@H](CN(C)C(=O)C2CC2)Oc2cc(C3=CCCCC3)ccc2S1(=O)=O | . | . | . | 15 | 4
CN(C)CCCNC(=O)C[C@H]1CC[C@@H]2[C@@H](COc3ccc(NC(=O)c4cccc(F)c4)cc3C(=O)N2C)O1 | . | . | . | 2 | -14
O=c1c(Cl)c(Nc2cccc(Cl)c2)cnn1-c1nc2ccccc2s1 | 62* | 26 | -5 | 14 | .
COc1ccc(OCCCC(=O)NCCc2ccc(OC)c(OC)c2)cc1 | 14 | 21 | 9 | 8 | 7
C[C@@H]1CN([C@H](C)CO)C(=O)c2cc(NC(=O)NC3CCCCC3)ccc2O[C@@H](C)CCCCO[C@@H]1CN(C)C(=O)C1CCCCC1 | . | . | . | -6 | 6
O=C(C[C@H]1C[C@H]2c3cc(NC(=O)C4CCC4)ccc3O[C@H]2[C@H](CO)O1)NCc1ccc2c(c1)OCO2 | . | . | . | -11 | -4
COc1ccccc1NS(=O)(=O)c1cccc(C(=O)OCc2nc3ccccc3s2)c1 | 58* | 68* | -12 | -69 | .
O=C(C[C@@H]1CC[C@@H](NC(=O)Cc2cccnc2)[C@H](CO)O1)Nc1ccccc1 | . | . | . | -7 | 7
SMILES | TWEAK Fn14 block | TROY NFkB inh | EBV LMP1 NFkB | LGR2 antag | EWS-Fli block
CC(=O)c1cccc(-c2ccc3c(c2)C(C)(Cc2ccccc2F)C(=O)N3)c1 (configuration not stated) | 58* | 20 | . | 23 | 8
O=c1c2ccccc2c(-c2n[nH]c(=S)o2)nn1Cc1ccccc1 | 0 | 0 | 8 | -25 | 15
O=C(C1CC1)N1C[C@@H]2[C@H](c3ccccc31)[C@H](CO)N2S(=O)(=O)c1ccccc1 | . | . | . | -7 | 6
C[C@H]1CN([C@@H](C)CO)C(=O)c2cc(NS(C)(=O)=O)ccc2O[C@H]1CN(C)CC1CC1 | . | . | . | 3 | 0
O=C(Nc1cccc(-c2nnc(-c3ccccc3)o2)c1)c1ccc(Br)o1 | 40 | 58* | -4 | -2 | 3
Cc1ccccc1CNC(=O)/C=C\C(=O)O | 1 | 75* | 1 | -21 | .
CCc1cccc(NC(=S)Nc2cccc3ccccc23)c1 | 6 | 52* | -8 | -47 | -6
COC(=O)c1cccc2c1-c1ccccc1/C2=N/O | 83* | 56* | 44* | . | .
O=[N+]([O-])c1ccc(S(=O)(=O)N2CCN(c3ccccn3)CC2)cc1 | 7 | -12 | -2 | . | -14
CC(=O)Nc1ccc(-c2ccnc(-c3ccc(NC(C)=O)cc3)n2)cc1 | 62* | -15 | -4 | -14 | -7
COc1ccc(CCN(C(=S)Nc2ccccc2)C2CC(=O)N(c3ccccc3)C2=O)cc1 (configuration not stated) | 9 | 2 | 0 | . | .
c1ccc(-c2csc(NNC3=NCCCCC3)n2)cc1 | 41 | 53* | -67 | 3 | .
c1ccc2sc(-c3ccc4c(c3)OCO4)nc2c1 | 74* | 11 | 22 | . | .
C[C@H](CO)N1C[C@H](C)[C@H](CN(C)Cc2ccc(-c3ccccc3)cc2)Oc2ccc(N(C)C)cc2C1=O | . | . | . | 9 | 7
Cc1ccc2nsnc2c1NS(=O)(=O)c1c(C)ccc2nsnc12 | -4 | -7 | 5 | . | .
CC(=O)Nc1ccc2c(c1)C(=O)N(C)[C@@H]1CC[C@H](CC(=O)NCCCN3CCOCC3)O[C@@H]1CO2 | . | . | . | 4 | 4
O=C(NC1Cc2ccccc2C1)[C@@H]1[C@@H](CO)[C@@H]2Cn3c(ccc(C4=CCCCC4)c3=O)[C@H]1N2CC1CC1 | . | . | . | -14 | 0
O=C(CCC(=O)OCC(=O)c1ccc(C(F)(F)F)cc1)OCC(=O)c1ccc(C(F)(F)F)cc1 | 14 | -10 | . | 20 | 7
O=C(NCC[C@H]1CC[C@@H](NC(=O)c2cccnc2)[C@H](CO)O1)Nc1ccc(F)cc1 | . | . | . | 33 | -6
CN1C(=O)c2cc(NC(=O)c3ccc(F)c(F)c3)ccc2OC[C@H]2O[C@@H](CC(=O)N[C@@H]3CCN(Cc4ccccc4)C3)CC[C@H]21 | . | . | . | 0 | 25
O=C(C[n+]1cc(-c2ccccc2)n2c1CCC2)Nc1nc(-c2ccccc2)cs1 | 3 | 8 | 1 | -5 | .
O=C(C[n+]1cccc(CO)c1)Nc1nc2ccccc2s1 | -8 | 67* | -3 | 10 | -1
Cc1cc(C(=O)COC(=O)Cc2n[nH]c(=O)c3ccccc23)c(C)n1-c1ccc2c(c1)OCCO2 | 68* | 39 | 14 | . | 14
CCn1c(/C=C/c2cc(Br)ccc2O)nc2ccccc2c1=O | 63* | 47 | -21 | 30 | 11
